Screening data: PubChem, National Center for Advancing Translational Sciences (NCATS)
HT1080-NT tox – kills 2HG-producing HT-1080-NT fibrosarcoma cells | HT-1080-NT fibrosarcoma viability, CellTiter-Glo ATP luminescence, 48 h | Potency, µM (top dose mostly 46.1 µM), inactives show at the top dose activity, negative = less viability, hits mostly cytotoxic | actives 1.6% (n = 360,000);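 further: NT is the 2HG producing partner of a matched IDH1 knockdown line; 0% = DMSO-treated cells and -100% = media-only wells without cells; nearly all actives have a fitted effect of over 55% in size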
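A 48-hour cytotoxicity screen used HT-1080-NT cells plated 2 hours before compound delivery. ATP-based CellTiter-Glo luminescence measured viability, normalized to DMSO and no-cell controls.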
S2 tox – viability counter-screen for ATXN expression inhibitors | S2 cells (HEK-293 line with an ATXN2-luciferase reporter) viability, CellTiter-Fluor protease fluorescence, 24 h | Potency, µM (titrated, usually from 56.7 µM), most hits filed as cytotoxic | actives 0.49% (n = 400,000) | AID 651635; further: nearly all actives have a fitted effect of over 40% in size
HT1080 IDH1KD tx – toxicity to HT-1080 IDH1 knockdown cells (counter line). HT-1080 IDH1 knockdown viability, ATP luminescence, 48 h. Potency, µM (titrated, usually from 46.1 µM), without a hit: top-dose activity, negative = toxicity, actives largely listed as cytotoxic. actives 2% (n = 360,000);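 further: 0% = DMSO wells and -100% = cell-free medium wells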
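HT-1080-IDH1KD cells (IDH1 knocked down), 750/well in RPMI with 5% FBS, treated with compound 48 h at 37 degrees C. Viability by CellTiter-Glo luminescence, normalised to DMSO and no-cell wells; concentration-response curves classed.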
KB-3-1 tox – kills parental KB-3-1 adenocarcinoma cells; KB-3-1 viability, CellTiter-Glo ATP luminescence, 72 h; Potency, µM (series often up to 46.1 µM), most hits filed as cytotoxic; actives 1.4% (n = 400,000); AID 1347075; further: on the % scale 0 is the no-effect control and ±100 the full control effect; nearly all actives have a fitted effect of over 60% in size
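Here the drug-naive KB-3-1 line serves as comparator for MDR sub-line selectivity; cells received compound titrations, 72 h at 37 °C, then CellTiter-Glo readout.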
ATXN2 expr inh – inhibitors of ATXN2 expression. HEK-293 ATXN2-luciferase reporter, luminescence, 24 h. Potency, µM (highest dose often 57 µM), for inactives: at the top dose activity change, negative = inhibition, actives largely listed as inhibitors. actives 0.72% (n = 360,000); further: on the % scale 0 is the no-effect control and ±100 the full control effect; nearly all actives have a fitted effect of over 55% in size
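qHTS (up to 57 uM final) was run with 24 h compound exposure of reporter cells at 37 °C. Each well was multiplexed: SteadyGlo luminescence measured ATXN2-luciferase expression after a fluorogenic Gly-Phe-AFC viability readout (25 uM final).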
KB-V1 cytotox – kills drug-selected multidrug resistant KB-V1 cells. KB-V1 MDR cells viability, CellTiter-Glo, 72 h. Potency, µM (highest dose often 46.1 µM), most hits filed as cytotoxic. actives 3.4% (n = 400,000); further: on the % scale 0 is the no-effect control and ±100 the full control effect; nearly all actives have a fitted effect of over 60% in size
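Cytotoxicity via CellTiter-Glo luminescence after 72 h compound exposure at 37 degrees C. Cells: drug-selected KB-V1 line, DMEM phenol-red free plus 10% FBS. Compounds tested at multiple concentrations; normalized data fitted to concentration-effect curves.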
Active calls of the source: *; i = inactive; ? = inconclusive; / = no result shown; ! = a repeat was not active; [ ] = remark or other dose. Rows were chosen to be rich in hits. Some 6.2% of all compounds tested hit in one or more screens of this group. The call rests on the fitted dose curve; in most records, active means well fitted curve in the direction sought with a large enough effect; inconclusive means small, poorly fitted or top-dose-only effect, or another doubt; inactive means no such curve, though single readings can be large; an effect the other way counts as inactive or inconclusive. Potency means the concentration at half of the fitted maximal effect.

SMILES	HT1080-NT tox	S2 tox	HT1080 IDH1KD tx	KB-3-1 tox	ATXN2 expr inh	KB-V1 cytotox
N#Cc1c2c(c(Cl)n3c1nc1ccccc13)CCCC2	/	/	/	i	/	i
CN(C)c1cccc(-c2ncc(F)c(N3CCC(C(N)=O)CC3)n2)c1	/	/	/	?	/	i
c1ccc(CNc2ncnc3ccccc23)cc1	-18%	i	-22%	?	-26%	8.2µM*!
O=C1CC(c2ccccc2)Cc2nc3ncnn3cc21 (centres undefined)	11µM*	i	?	?	-1%	?
O=C(CCl)Nc1cccc(S(=O)(=O)NC2=NCCC2)c1	18µM*	/	16µM*	18µM*	/	i
COc1ccc(S(=O)(=O)Oc2ccc3cccc(N)c3c2)cc1	-23%	i	-27%	?	2%	?
O=S(=O)(c1ccc(Cl)cc1)c1nnn2c1nc(NC1CCCCC1)c1sccc12	/	/	/	i	/	i
N#CC1=C(N)NC(SCc2ccccc2)=C(C#N)C12CCCCC2	7.9µM*	?	7.1µM*	23µM*	?	?
O=c1c(-c2nnc(SCc3ccc(Cl)cc3)o2)cccn1Cc1ccccc1	?	?	?	i	1%	4.6µM*
O=C(Nc1ccc(F)c(F)c1)C1CCCCC1	15%	i	1%	i	6%	i
COc1ccc(Cn2c(-c3ccc(C)cc3)c[n+]3ccccc23)cc1	4.1µM*	?	1.2µM*	3.3µM*	17µM*	i
O=C(Nc1nc2ccccc2[nH]1)NC1CCCCC1	-4%	i	-19%	i	-6%	i
COc1ccc(-n2c(CNC(=O)c3cccc(OC)c3OC)nnc2SC)cc1	/	i	/	/	/	/
O=C(c1ccc(S(=O)(=O)c2ccccc2Cl)c([N+](=O)[O-])c1)N1CCCCCC1	-3%	?	-18%	?	?	2.3µM*
O=S(=O)(c1ccccc1)c1nc(-c2ccc(Cl)cc2Cl)oc1N1CCCCCC1	/	i	/	i	-1%	i
CN[C@H]1[C@@H](O)[C@@H]2O[C@@H]3O[C@H](C)CC(=O)[C@]3(O)O[C@@H]2[C@@H](NC)[C@H]1O	/	/	/	/	27µM*	/
COc1ccc(C(=O)NCC(C)NC(=O)c2ccc(OC)c(Br)c2)cc1Br (centres undefined)	0%	i	-3%	i	-10%	i
CCc1ccc(Sc2cc(C(=O)NCCCN3CCCC(C)C3)c3ccccc3n2)cc1 (centres undefined)	/	i	/	i	?	i
COc1ccc(Cn2c(=O)[nH]c3cc(C(=O)N4CCN(c5ccccc5F)CC4)ccc3c2=O)cc1	5%	i	-5%	i	-15%	i
C=CCNC(=S)N/N=C(\C)c1ccc(OC)cc1	5%	i	2%	i	-25%	i
Cn1cnc([N+](=O)[O-])c1Sc1ncnc2nc[nH]c12	4.1µM*	?	4.1µM*	1.8µM*	-9%	?
CC(=O)c1ccc(-c2nc3c4ccccc4ccn3c2C(C)=O)o1	16%	?	16%	?	?	7.3µM*
O=C(O)c1ccccc1C(=O)NCc1ccc(F)cc1	1%	i	10%	i	-3%	i
O=C(CN1C(=O)/C(=C\c2cccc(F)c2)Oc2ccccc21)N1CCN(c2ccccn2)CC1	16%	i	5%	?	-8%	i
O=C(Nc1ccc2ccccc2c1)Nc1nnc(-c2ccccc2)s1	/	/	/	i	/	i
SMILES	HT1080-NT tox	S2 tox	HT1080 IDH1KD tx	KB-3-1 tox	ATXN2 expr inh	KB-V1 cytotox
O=C(NCc1ccccc1)C1=C[C@@H](c2csc3ccccc23)C[C@@H](OCCCCO)O1	-28%	?	?	5.8µM*	5.6µM*	?
O=C(COc1ccc(Cl)cc1Cl)NCCN1CCCC1	-21%	i	-20%	i	/	i
C[n+]1ccccc1N1CCN(c2ccccc2Cl)CC1	-3%	i	-1%	21µM*	-7%	i
CC(C)c1ccc2oc(-c3cc(N)ccc3O)nc2c1	-10%	i	-20%	i	-12%	18µM*
O=c1c2ccccc2nc(-c2cccs2)n1-c1cccc2ccccc12	3%	?	1%	?	-10%	23µM*
COc1ccc2nc(C)cc(N/N=C/c3ccccc3)c2c1	-3%	/	0%	i	?	21µM*
CCOC(=O)C1CCCN(C(=O)Cc2ccc(OC)c(OC)c2)CC1 (centres undefined)	12%	?	3%	?	7%	21µM*
CCCc1cc(C(=O)N/N=C/c2ccc(C)o2)c2ccccc2n1	?	i	21µM*	?	-13%	?
Nc1nc(Cl)nc2c1ncn2[C@@H]1O[C@H](CO)[C@@H](O)[C@H]1O	18µM*	i	?	?	-3%	16µM*
